HCV inhibitor = HCV inhibition; Huh7.5.1 HCVcc-Cre infection, luciferase reporter, 44 h; Potency, µM (series often up to 41.8 µM), most hits filed as inhibitors; 340,000 tested, 3.4% active; AID 651820; active means well fitted inhibition curve with a large enough effect; inconclusive means small, poorly fitted or top-dose-only effect, or another doubt; inactive means no such curve, though single readings can be large or run the other way
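HCVcc-Cre virus at an moi near 0.5 was added right after compound to cells cultured 4 h from seeding (1,000 cells/well). Luciferase activity was determined 44 h later, 15 min after substrate addition at RT.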
Lassa entry inh = inhibitors of Lassa virus binding or cell entry | Lassa virus pseudotype entry inhibition, cell reporter | AID 540256 | 300,000 tested, 1.2% active | Potency, µM (doses to about 37.9 µM), hits mostly inhibitors; calls by dose curve; tested in HEK293 cells; further: nearly all actives have a fitted effect of over 50% in size
VACV mCherry inh = vaccinia inhibition (mCherry reporter); Potency, µM (highest dose often 36.5 µM), actives largely listed as inhibitors; 310,000 tested, 0.63% active; Vaccinia virus mCherry reporter infection, fluorescence; AID 720579; calls by dose curve; tested in A549 cells; further: nearly all actives have a fitted effect of over 35% in size
Marburg entry inh = blocks Marburg virus binding to or entry into cells; Potency, µM (top dose mostly 37.8 µM), hits mostly inhibitors; Marburg virus pseudotyped entry inhibition, cell reporter; 300,000 tested, 1.8% active; calls by dose curve; tested in HEK293 cells
VACV Venus inh = vaccinia inhibition (Venus reporter). 330,000 tested, 0.46% active. Potency, µM (series often up to 36.5 µM), most hits filed as inhibitors. Vaccinia virus Venus reporter expression, fluorescence; calls by dose curve; tested in A549 cells; further: nearly all actives have a fitted effect of over 30% in size
A number is an active result; – = inactive; ? = inconclusive; · = not tested or not shown; ! = repeats disagree; [ ] = dose if it differs, or a comment. The list is not random: actives were taken first. Their share in the collection is about 4.6%.

SMILES | HCV inhibitor | Lassa entry inh | VACV mCherry inh | Marburg entry inh | VACV Venus inh
CN(C)c1nc2c(N)ncnc2n1C1OC(CO)C(O)C1O (stereo not drawn) | – | – | – | – | –
CN(C)c1ccc(/C=N/N=C2/NC(=O)/C(=C/c3ccc([N+](=O)[O-])cc3)S2)cc1 | – | 2µM | – | ? | –
CCCCCCn1c(SCCCC)nc2c1c(=O)[nH]c(=O)n2C | – | – | · | – | –
C(=N\Nc1nc(Nc2ccccc2)nc(N2CCOCC2)n1)/c1c[nH]c2ccccc12 | 3.5µM | ? | · | 0.073µM | ·
Cc1cc(C)c2c(N)c3cccc(C)c3nc2n1 | 13µM | ? | 10µM | 3.7µM | 10µM
CCn1c(C)nc2cc(C(=O)N/N=C(\C)c3ccccc3O)ccc21 | 10µM | – | ? | ? | ?
O=C(NN/C(=N/S(=O)(=O)c1ccc(Cl)cc1)c1ccccc1)c1ccc(O)cc1 | – | ? | – | 20µM | –
Cn1nnnc1Sc1ccc([N+](=O)[O-])cc1Cl | – | – | 10µM | ? | ?
Cc1cccc(C(=O)OCC(=O)c2c(N)n(CC(C)C)c(=O)n(C)c2=O)c1[N+](=O)[O-] | 14µM | ? | – | ? | –
COc1ccccc1NC(=O)c1oc2ccccc2c1NC(=O)c1cccc(OC)c1OC | · | – | – | – | –
COc1cccc(C(=O)/C=C/Nc2cccc(O)c2)c1 | – | 2.91µM | · | ? | ·
CC1C/C(=C/c2cccn2C)C(=O)/C(=C/c2cccn2C)C1 (stereo not drawn) | 6.3µM | ? | · | ? | ·
Cc1cc(C)cc(C(=O)NCC(=O)N2CCN(C(c3ccccc3)c3ccccc3)CC2)c1 | – | – | – | 13µM | –
COc1cccc(CNC(=O)CSc2nnc(C)c3c(C)n(-c4ccccc4)nc23)c1OC | · | – | – | · | –
Cc1cc(-c2ccc(N=Nc3c(S(=O)(=O)O)cc4cc(S(=O)(=O)O)cc(N)c4c3O)c(C)c2)ccc1N=Nc1c(S(=O)(=O)O)cc2cc(S(=O)(=O)O)cc(N)c2c1O | ? | ? | · | 16µM | ·
C/C(=C\c1ccco1)CN1CCOc2ccc(CN3CCC(Oc4cccnc4)CC3)cc2C1 | · | · | – | · | –
O=C1/C(=C/Nc2ccc3c(c2)OCO3)CCc2ccccc21 | ? | 1.41µM | ? | ? | –
COC(=O)c1ccccc1-c1c2ccc(=N)cc-2oc2cc(N)ccc12 | ? | 7.94µM | – | ? | ·
COc1cccc(C2=CC(=O)C[C@H](c3ccc4c(c3)OCO4)C2)c1OC | 10µM | · | – | · | –
CCC(=O)N1CCc2cc(Br)cc(S(=O)(=O)NCCc3ccc(C)cc3)c21 | · | ? | – | · | –
CCN(CC)CCNC(=O)c1ccc(NC(=O)Cc2ccccc2F)cc1 | – | – | – | ? | –
Cc1ccc(NC(=O)C2CCCN(S(=O)(=O)c3cccc4cccnc34)C2)cc1Cl (stereo not drawn) | · | ? | – | ? | –
Cc1cc2ncn(/N=C/c3ccc([N+](=O)[O-])o3)c2cc1C | 11µM | – | 28µM | ? | 16µM
Cc1cc(C)c(-c2c(N)cc(Br)cc2Br)c(N)c1 | ? | – | 13µM | ? | –
Cc1noc(/C=C/c2cccs2)c1S(=O)(=O)N1CCC(C(=O)NCCCN2CCC(C)CC2)CC1 | 11µM | · | · | · | ·
SMILES | HCV inhibitor | Lassa entry inh | VACV mCherry inh | Marburg entry inh | VACV Venus inh
CCOC(=O)C1(Cc2ccc(Cl)cc2)CCN(CCCn2cccn2)CC1 | 3.16µM | ? | – | ? | –
CSc1cccc(NC(=O)C2CCN(S(=O)(=O)c3ccc(F)cc3)CC2)c1 | 11µM | ? | – | – | ?
COc1c(C)cc(C(=O)C2CCCN(C(=O)CCc3scnc3C)C2)cc1C (stereo not drawn) | 10µM | · | – | · | –
CC(C)(C)c1ccc(/C=C/C(=O)Nc2cccnc2)cc1 | – | ? | – | ? | –
CN(C(=O)c1cnn(-c2nccc(-c3ccccc3C(F)(F)F)n2)c1C1CC1)C1CCOC1 (stereo not drawn) | · | · | – | · | –
CCc1ccc2oc(C(=O)Nc3ccccc3OC)cc(=O)c2c1 | · | – | – | – | –
N#C/C(=C/c1ccc2c(c1)OCO2)C(=O)NCCc1c[nH]c2ccccc12 | – | – | · | – | ·
O=C(CCN1CCN(c2ccccc2)CC1)Nc1cccc(Br)c1 | – | · | – | · | –
Cc1ccccc1OCCOC(=O)c1cc(S(=O)(=O)N2CCCCC2)ccc1N1CCOCC1 | 11.2µM | ? | ? | ? | ?
Cc1ccc(S(=O)(=O)N/N=C\c2ccc([N+](=O)[O-])o2)cc1C | – | ? | – | – | –
O=S1(=O)C=C(Sc2nnc(-c3ccccc3)o2)c2ccccc21 | 10µM | 21µM | · | 5.8µM | ·
COc1ccc(C(=O)/C=C2\Sc3ccccc3N2C)cc1 | 10µM | ? | – | ? | –
Cc1ccc(-c2csc(N/N=C/c3ccco3)n2)cc1 | ? | ? | – | ? | –
CCC(Sc1nc2n[nH]c(C)c2c(=N)n1-c1ccc(Br)cc1)C(=O)N(CC)CC (stereo not drawn) | · | ? | – | · | –
COc1ccccc1-c1nnc(SCCOc2ccccc2C)o1 | · | – | – | – | –
N#CCc1ccc(NC(=O)/C=C/c2ccc([N+](=O)[O-])o2)cc1 | ? | 7.9µM | 7.1µM | ? | ?
COc1ccc2[nH]c(=O)c(CN(Cc3cccs3)C(=S)Nc3cccc(C)c3)cc2c1 | ? | ? | – | 4.5µM | –
NC1=NC[C@H](Cc2ccc(O)cc2)N1CCc1cc(C(F)(F)F)cc(C(F)(F)F)c1 | – | · | – | · | –
Cc1ccc(Nc2c(-c3ccc(N4CCOCC4)cc3)nc3ncccn23)c(C)c1 | ? | – | ? | ? | –
CN(CCCS(=O)(=O)[O-])c1ccc(/C=C/c2ccc3ccccc3[n+]2C)cc1 | – | · | · | · | ·
Cc1ccccc1NS(=O)(=O)c1ccc2[nH]cc(C(=O)N3CCCC3)c(=O)c2c1 | · | – | – | · | –
COc1ccc(N(C(=O)CCl)C(C(=O)NC2CCCCC2)c2cccnc2)cc1 (stereo not drawn) | 3.2µM | 13µM | 11µM | ? | 2.8µM
O=C(NCc1nnc(SCc2ccc(F)cc2)n1-c1ccc(F)cc1)C12CC3CC(CC(C3)C1)C2 | ? | ? | ? | 8.91µM | ?
O=C(COC(=O)c1cc([N+](=O)[O-])ccc1N1CCOCC1)Nc1c(Cl)cccc1Cl | ? | – | – | ? | –
Ic1ccc(Nc2nc(NCCN3CCOCC3)nc(N3CCOCC3)n2)cc1 | · | · | ? | · | –
SMILES | HCV inhibitor | Lassa entry inh | VACV mCherry inh | Marburg entry inh | VACV Venus inh
CC(C)n1ncc2c(C(=O)NCCOc3ccccc3F)cc(C3CC3)nc21 | ? | ? | – | ? | –
N#C/C(=C/N1CCOCC1)c1ccccc1 | 3.2µM | – | · | ? | –
O=c1c(S(=O)(=O)c2ccccc2)cn(Cc2ccccc2)c2cc(N3CCOCC3)c(F)cc12 | · | ? | – | · | –
Cc1ccc(-n2c(COCC(=O)O)nc3cccnc32)cc1 | · | – | – | · | –
COc1ccccc1Cc1noc(-c2cc(Cl)ccc2OC)n1 | 7.08µM | – | – | – | –
CC(C)Cc1ccc(C(C)C(N)=NCCc2ccccc2)cc1 (stereo not drawn) | ? | ? | ? | 2.2µM | –
COc1ccc2c(c1)-c1nc(-n3ncc(C(=O)N(C)CC4CCCN(C)C4)c3C3CC3)ncc1CC2 (stereo not drawn) | · | · | – | · | –
CNc1cc(C)nc(-n2nc(C)cc2C)n1 | – | – | · | – | –
Cc1cc(C)c2ccccc2n1 | · | · | – | · | –
CC(C)(C)C(=O)Nc1cc2nn(-c3ccccc3)nc2cc1Cl | – | 1.5µM | – | 0.41µM | –

From PubChem BioAssay
